# Bioassay records: PubChem BioAssay, National Center for Advancing Translational Sciences (NCATS)
# Compounds with a hit are over-represented: about 2.3% of the library has one in this group of screens.
# Nrf2 activator: Nrf2 pathway activation; 0.31% of 410,000 active; Potency, µM (series often up to 46.1 µM), hits mostly activators; AREc32 ARE-luciferase reporter (MCF7-derived line), luminescence, 24 h; note: nearly all actives have a fitted effect of over 65% in size
#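 Reporter line AREc32 (ARE-Fluc), seeded overnight in OPTI-MEM with 5% FBS; compound pin-transferred, 24 hr at 37 deg C, 5% CO2; luminescent read-out.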
# IDH1 R132H inh: human IDH1 R132H inhibition; Potency, µM (doses to about 76.6 µM), most hits filed as inhibitors; O75874; AID 602179; 0.093% of 390,000 active; IDH1-R132H enzyme, NADPH consumption, diaphorase/resazurin fluorescence; note: nearly all actives have a fitted effect of over 65% in size
# Target sequence (O75874 whole entry R132H, stated change not applied): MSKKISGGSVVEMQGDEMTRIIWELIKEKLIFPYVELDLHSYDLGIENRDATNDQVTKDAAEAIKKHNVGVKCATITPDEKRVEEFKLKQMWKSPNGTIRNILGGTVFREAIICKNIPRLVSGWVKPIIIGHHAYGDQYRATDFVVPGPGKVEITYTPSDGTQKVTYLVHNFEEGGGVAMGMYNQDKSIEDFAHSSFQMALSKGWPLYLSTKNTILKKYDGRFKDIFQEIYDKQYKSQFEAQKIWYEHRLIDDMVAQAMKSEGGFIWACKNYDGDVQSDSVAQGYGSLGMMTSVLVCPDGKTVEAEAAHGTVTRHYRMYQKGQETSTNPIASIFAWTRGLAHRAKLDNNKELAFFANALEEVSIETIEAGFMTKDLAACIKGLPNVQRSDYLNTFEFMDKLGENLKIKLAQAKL
#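 IDH1-R132H (0.5 ug/mL) preincubated 30 min with compound, then NADPH (0.016 mM) and alpha-KG (2 mM) added; 80 min at RT, pH 7.5. Remaining NADPH coupled via diaphorase/resazurin to fluorescence (540/590 nm); concentration-response curves normalized to no-enzyme control.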
# Nrf2 inh: Nrf2 pathway inhibition | A549 ARE-Fluc reporter, luciferase luminescence, 18-24 h | Potency, µM (highest dose often 46 µM), hits mostly inhibitors | 2.1% of 360,000 active | AID 504444; note: nearly all actives have a fitted effect of over 60% in size
#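 Reporter: ARE-Fluc in A549. Exposure: 18-24 h, 37 °C, 5% CO2, 5% FBS OPTI-MEM. Readouts: fluorescent cytotoxicity (CellTiter-Fluor), then luminescent Nrf2 signal after BugLite.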
# Apoferritin bind: binds horse apoferritin like a general anesthetic. apoferritin/1-aminoanthracene competitive binding, fluorescence. P02791. 0.074% of 350,000 active. Potency, µM (highest dose often 77.5 µM), usual class: inhibitors; note: nearly all actives have a fitted effect of over 20% in size
# Target sequence (P02791 2-175 limits assumed): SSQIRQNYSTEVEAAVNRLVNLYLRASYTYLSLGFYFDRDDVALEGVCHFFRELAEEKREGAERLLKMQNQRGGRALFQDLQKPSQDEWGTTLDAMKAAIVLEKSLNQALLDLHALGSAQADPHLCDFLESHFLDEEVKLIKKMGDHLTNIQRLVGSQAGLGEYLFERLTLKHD
#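 Apoferritin-based anesthetic binding model; compound displacement of fluorescent 1-AMA measured as endpoint fluorescence after 10 minutes at room temperature, scaled to free-ligand and complex controls.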
# A549 tox: counter-screen for Nrf2 inhibitors: cytotoxicity in A549 cells; AID 504648; A549 ARE-Fluc cells, CellTiter-Fluor viability, 18-24 h; 0.16% of 390,000 active; Potency, µM (series often up to 46 µM), hits mostly inhibitors
#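 A549 ARE-Fluc cells in 5% FBS OPTI-MEM, 5000 cells/well, rested 2 h then exposed to compounds in concentration-response for 18-24 h at 37 °C. Viability by CellTiter-Fluor fluorescence (Ex 405/Em 525) after 30 min; luciferase luminescence (BugLite, 15 min, RT) read afterwards.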
# Giardia kill: kills Giardia lamblia. Giardia lamblia trophozoite viability. 0.15% of 340,000 active. activity change, % at 7.66 µM, hits read low; in the data active = activity change below about -80%; inconclusive = between about -30% and that limit;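 note: parasites exposed to compound for two days anaerobically before the ATP read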
#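 Trophozoite viability was measured as ATP-dependent luminescence, read 15-30 min after reagent addition. Before that, parasites at 100 cells/well were exposed to compounds for 48 h, anaerobically, at 37 deg C.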
# A number is an active result; – = inactive; ? = inconclusive; · = no result given; ! = not confirmed by another sample; [ ] = remark or other dose. Unless noted, calls come from the whole dose curve; as a rule, active = well fitted curve in the direction sought with a large enough effect; inconclusive = small, poorly fitted or top-dose-only effect, or another doubt; inactive = no such curve, though single readings can be large; an effect the other way counts as inactive or inconclusive.
SMILES,Nrf2 activator,IDH1 R132H inh,Nrf2 inh,Apoferritin bind,A549 tox,Giardia kill
CCN(CC)S(=O)(=O)c1ccc(C(=O)Nc2ccc(Cc3ccncc3)cc2)cc1,–,–,21µM,?,–,–
O=C(Cc1ccc(Cl)cc1)Nc1ccc2oc(-c3ccccc3)nc2c1,–,–,–,–,–,·
Cc1c(C(=O)OC2CCCCCC2)[nH]c2c1C(=O)CC(c1ccccc1)C2 (configuration not stated),–,–,–,–,–,·
CC(C)c1nnc(NC(=O)c2nc(S(=O)(=O)Cc3ccc(F)cc3)ncc2Cl)s1,?,–,–,–,?,–
CN(Cc1ccc(F)cc1)C(=O)c1cccc(S(=O)(=O)N2CCN(Cc3ccccc3)CC2)c1,–,–,?,·,–,–
CCOC(=O)c1c(C)nn(-c2ccc(NC(=O)/C=C/C(=O)O)cc2)c1C,–,–,?,–,–,–
O=C(CCS(=O)(=O)c1ccccc1)N(CCCN1CCOCC1)c1nc2ccccc2s1,?,–,–,·,–,–
COCCN1Cc2c(sc(C)c2C)N(C(=O)c2ccccc2)C1,?,–,?,–,–,–
CC[n+]1c(/C=C/Nc2ccccc2)oc2ccc(OC)cc21,–,–,–,–,–,–
Brc1ccc2nc(C3CCCCC3)c(Cc3ccccc3)n2c1,–,·,·,·,·,·
CC1CC=C2C(C#N)=C(N)C(C#N)(C#N)C(c3cccs3)C2C1 (configuration not stated),–,20.7µM,–,–,–,–
CSc1ccc(Cn2c(C)c(C(=O)NCc3cccc(Cl)c3)sc2=O)cc1,–,·,·,·,·,·
S=c1[nH]nc(COc2ccccc2)n1/N=C/C=C/c1ccccc1,–,–,–,–,–,–
O=C(NCc1cccnc1)/C(=C\c1ccc(-c2ccc(Cl)c(Cl)c2)o1)S(=O)(=O)c1ccccc1,?,?,18µM,–,?,–
Cc1cc(C)cc(OCCSc2nc3ccc(NC(=O)c4cccs4)cc3s2)c1,–,–,–,–,–,·
CC[n+]1ccc(/C=C/c2ccc(N(C)C)cc2)c2ccccc21,–,–,3.66µM,?,9.2µM,–
CCCC(=O)NC(=S)Nc1ccc(S(=O)(=O)N2CCc3ccccc32)cc1,–,–,21µM,·,–,–
CCc1nn2c(=O)cc(N3C(C)CNCC3C)nc2s1 (configuration not stated),·,·,–,·,–,·
NC(=S)N/N=C\c1ccccc1OCc1ccccc1,–,–,–,–,–,–
CN1CCCc2cc(C=O)ccc21,–,–,–,–,–,–
O=C(NC1CC(=O)N(c2ccc(F)cc2)C1)C1CC1 (configuration not stated),–,–,·,–,–,·
O=C(c1ccco1)N1CCC(c2nc3c(nnn3Cc3c(Cl)cccc3Cl)c(=O)[nH]2)CC1,–,–,–,–,–,–
COc1cccc(-c2ccc3ncnc(NCc4ccc5c(c4)OCO5)c3c2)c1,–,·,16µM,·,–,?
CCN(CC)c1nn2c(=O)c(C(=O)NCc3ccc(F)cc3)cnc2s1,–,–,–,–,–,·
O=c1ccc(N=Nc2ccccc2)ccc1O,–,–,?,–,16µM,–
SMILES,Nrf2 activator,IDH1 R132H inh,Nrf2 inh,Apoferritin bind,A549 tox,Giardia kill
CCc1nnc(NC(=O)c2nc(S(=O)(=O)Cc3ccc(C)cc3)ncc2Cl)s1,–,–,20.6µM!,–,?,–
O=C(Cc1ccc(S(=O)(=O)N2CCOCC2)s1)Nc1ccc(S(=O)(=O)N2CCCCC2)cc1,–,–,20.6µM,·,–,–
O=C(OCC#CCSc1nnc(-c2cccc3ccccc23)o1)c1sccc1Cl,·,·,–,·,–,·
COc1ccc(C)cc1S(=O)(=O)N1CCCC(C(=O)NCc2ccccn2)C1 (configuration not stated),–,–,–,–,–,–
CCOc1ccc(CCNCc2c(C(=O)O)n(Cc3ccc(C)cc3)c3cc(OC)ccc23)cc1,–,·,–,?,–,·
CCOc1ccc(NC(=O)c2cc3c(-c4ccccc4F)nn(C)c3s2)cc1,–,–,–,–,–,·
CCOC(=O)c1c(C)oc2nc(C)nc(NCc3ccccc3OC)c12,–,–,–,–,–,·
Cc1cccc(CNc2ncnc3ccc(-c4ccoc4)cc23)c1,–,·,18µM,–,–,–
Clc1ccc(N2CCN(Cc3nnc(-c4ccc5c(c4)OCO5)o3)CC2)cc1,–,–,–,–,–,·
N#C/C(=C\c1ccccn1)c1ccccn1,22µM,–,?,–,–,–
N#Cc1nc(Nc2cccc3ccccc23)nc(NC2CCCC2)n1,·,·,18.4µM,·,–,·
Cc1ccccc1Nc1nc(C#N)nc(NC2CCCC2)n1,·,·,9.2µM,·,–,·
CCOc1ccc(CCN2C(=O)C(=O)N([C@@H](Cc3ccccc3)CN3CCC[C@H]3CN3C(=O)C(=O)NC[C@@H]3CC(C)C)C[C@@H]2Cc2ccc(O)cc2)cc1,–,·,·,·,·,·
COc1cc2c(cc1O)CC[C@@H]1[C@@H]2CC[C@]2(C)[C@@H](O)CC[C@@H]12,–,–,9.2µM,–,–,–
Cc1ccc(C2=Nc3ccccc3N(CC(=O)NCc3ccccc3Cl)C(=O)C2)cc1C,–,–,–,–,–,·
Cc1ccccc1OCC(=O)Nc1ccc2nc(SCC(=O)N3CCCC3)sc2c1,–,–,18µM,–,–,·
N/C(=N\OC(=O)c1ccccc1Cl)c1ccncc1,8.9µM,–,?,?,–,–
O=C(Nc1cccc([N+](=O)[O-])c1)Nc1cccs1,7.1µM,–,–,–,–,–
CC(=O)Nc1ccc2nc3c(=O)[nH]c(=O)[nH]c3nc2c1,·,·,–,–,–,–
CC1(C)N=C(N)N=C(N)N1c1cccc(CC(=O)Nc2ccccc2)c1,–,–,·,·,·,·
CNc1oc(/C=C/c2ccccc2)nc1C#N,2.82µM,–,?,–,–,–
CC1CCCN(S(=O)(=O)c2ccc(S(=O)(=O)NC(C)c3cccs3)cc2)C1 (configuration not stated),–,–,23µM,?,?,–
O=C1NC[C@H](CCCCN2CCN(CCC3CCCCC3)C(=O)C2=O)N(CCc2ccccc2)C1=O,–,·,·,·,·,·
Oc1ccc2ccccc2c1/C=N/Nc1nnc(-c2ncc[nH]2)c2ccccc12,–,–,5.2µM,–,·,–
COc1ccc(N2N=NN(C(C)C)C2=C(Cl)c2nnnn2-c2ccc(OC)cc2)cc1,15.8µM,–,–,·,–,–
